Source: PubChem
The list is not random: actives were taken first. Their share in the collection is about 10%.
Lamin A splicing: modulators of lamin A splicing | Potency, µM (doses to about 46.1 µM), actives largely listed as inhibitors | AID 1487 | actives 0.01% (n = 200,000) | HeLa LMNA splicing GFP/RFP minigene ratio, 48 h; active means well fitted inhibition curve with a large enough effect in the signal ratio, with a control signal flat, not every such curve was filed as active; inconclusive means small, poorly fitted or top-dose-only effect, or effect the other way, or a change in a side signal; the % refers to the signal ratio
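S3 HeLa stable clones carrying a lamin A-EGFP splicing minigene plus DsRed2 were seeded at 600 cells/well in Opti-MEM with 2% FBS, pin-dosed and incubated 48 h at 37°C. Acumen cytometry (488 nm) gave the GFP/RFP total-intensity ratio.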
PNC assembly inh: perinucleolar compartment assembly inhibition. PC3M PTB-GFP, PNC prevalence imaging, 16 h; stronger effect = lower value. activity change (PNC), negative = inhibition, % at 10 µM. actives 3.1% (n = 140,000);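 active means readout at or below -70, meaning at least 70% loss of cells showing the perinucleolar compartment, a nuclear body marking cancer cells; inconclusive means readout between -30 and a set limit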
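Compounds are pinned in duplicate onto adhered PC3M cells stably expressing GFP-tagged PTB and incubated 16 h at 37 C. Cells are then fixed, nuclei stained with Hoechst, and PNC-positive cells counted.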
HPGD block: HPGD (human) dehydrogenase inhibition; Potency, µM, actives largely listed as inhibitors; AID 894; P15428; purified HPGD, NADH fluorescence kinetic, PGE2 substrate; actives 4.3% (n = 150,000)
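NADH formation kinetics: reaction with 30 uM PGE2 and 1 mM NAD+ (final), 20 nM enzyme, Tris-HCl pH 8 with Tween 20, after 15 min compound preincubation at room temperature. Fluorescence change, last versus first of five reads.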
ALOX12 inhib: inhibitors of human 12-lipoxygenase (ALOX12); AID 1452; purified 12-hLO, xylenol orange hydroperoxide absorbance; Potency, µM (highest dose often 57.1 µM), actives largely listed as inhibitors; actives 0.12% (n = 150,000); active means well fitted inhibition curve with a large enough effect; inconclusive means small, poorly fitted or top-dose-only effect; further: nearly all actives have a fitted effect of over 55% in size
Target sequence (P18054 whole entry, looked up): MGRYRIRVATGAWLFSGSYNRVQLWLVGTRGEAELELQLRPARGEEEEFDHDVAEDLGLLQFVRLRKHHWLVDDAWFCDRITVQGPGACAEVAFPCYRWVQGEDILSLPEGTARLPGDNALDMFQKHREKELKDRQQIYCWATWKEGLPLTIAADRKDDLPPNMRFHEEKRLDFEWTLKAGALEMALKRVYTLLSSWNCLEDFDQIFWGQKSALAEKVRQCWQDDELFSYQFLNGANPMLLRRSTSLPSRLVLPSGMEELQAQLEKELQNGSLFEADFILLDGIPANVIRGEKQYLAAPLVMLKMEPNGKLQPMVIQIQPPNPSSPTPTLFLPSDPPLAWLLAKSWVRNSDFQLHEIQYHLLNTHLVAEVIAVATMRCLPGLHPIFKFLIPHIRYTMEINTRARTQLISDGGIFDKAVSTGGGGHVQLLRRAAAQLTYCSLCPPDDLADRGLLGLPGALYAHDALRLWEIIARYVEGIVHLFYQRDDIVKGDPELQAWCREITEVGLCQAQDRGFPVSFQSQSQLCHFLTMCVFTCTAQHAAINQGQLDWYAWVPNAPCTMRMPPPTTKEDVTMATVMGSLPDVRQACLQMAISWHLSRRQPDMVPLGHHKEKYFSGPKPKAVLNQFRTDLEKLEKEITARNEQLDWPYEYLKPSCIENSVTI
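Hydroperoxide formation by human 12-lipoxygenase from 40 uM arachidonic acid was followed colorimetrically via ferric-xylenol orange complex, using the 573/405 nm absorbance ratio. Enzyme concentration was 150 nM, with 30 min reaction at room temperature.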
ALDH1A1 block: blocks purified human ALDH1A1 activity | Purified ALDH1A1, NADH fluorescence, propionaldehyde substrate | Potency, µM (series often up to 75.3 µM), usual class: inhibitors | actives 7.3% (n = 220,000) | AID 1030
Each line names hits and unclear results; the compound was inactive in the other large screens. Unless noted, the call rests on the fitted dose curve; in most records, active means well fitted inhibition curve with a large enough effect (not every such curve was filed as active); inconclusive means small, poorly fitted or top-dose-only effect, or another doubt; inactive means no such curve, though single readings can be large or run the other way.

Cc1nn(-c2cc(N3CCNCC3)ccc2[N+](=O)[O-])c(=O)c2ccccc12	PNC assembly inh -97, ALDH1A1 block inconclusive
COc1cccc(NC(=O)CN2CCN(S(=O)(=O)c3ccc(F)cc3)CC2)c1	PNC assembly inh -111
CCOC(=O)c1c(C)[nH]c(CCC(=O)Nc2ccccc2C(=O)OC)c1C	none (no result: PNC assembly inh, HPGD block, ALOX12 inhib, ALDH1A1 block)
CCN(CC)S(=O)(=O)c1ccc2c(c1)N(CC(=O)NCCCN1CCN(c3cc(C)ccc3C)CC1)C(=O)CO2	none (no result: PNC assembly inh, HPGD block, ALOX12 inhib, ALDH1A1 block)
O=C(CCS(=O)(=O)c1cccc2nsnc12)NC1CCCCC1	HPGD block 28µM, ALDH1A1 block inconclusive
CCc1ccc2[nH]c(=O)c(C(c3nnnn3CCOC)N3CCN(c4ccccc4)CC3)cc2c1 (configuration not stated)	ALDH1A1 block 11µM
C[C@H](NCCN(C)C)[C@@H]1CCC2C3CCc4cc(O)ccc4[C@H]3CCC21C (some centres not stated)	none (no result: Lamin A splicing, PNC assembly inh)
Cc1cc(C2C(=O)CC(=O)CC2c2ccccc2)on1 (configuration not stated)	ALOX12 inhib inconclusive, ALDH1A1 block 10µM
O=C(O)c1cccc([N+](=O)[O-])c1	none (no result: Lamin A splicing, PNC assembly inh)
Cc1nc(NCc2ccccc2)c2nc(-c3ccccc3)n(CCN(C)C)c2n1	HPGD block inconclusive, ALDH1A1 block inconclusive (no result: Lamin A splicing, PNC assembly inh)
Cn1ccc2cc(S(=O)(=O)N3CCCN(C(=O)Nc4ccc(Br)cc4)CC3)ccc21	none (no result: PNC assembly inh, HPGD block, ALOX12 inhib, ALDH1A1 block)
Cc1ccc(/C=C/C(=O)NCc2ccc(S(N)(=O)=O)cc2)o1	ALDH1A1 block 1.78µM (no result: Lamin A splicing, PNC assembly inh, HPGD block, ALOX12 inhib)
CCOc1ccc2nc(NC(=O)CN3CCOCC3)sc2c1	none (no result: Lamin A splicing, PNC assembly inh, HPGD block, ALOX12 inhib)
COc1ccc(CC(=O)Nc2ccc(-c3nc4ccccc4s3)cc2Cl)cc1OC	none (no result: PNC assembly inh, HPGD block, ALOX12 inhib, ALDH1A1 block)
O=c1nc(/C=C/c2cccn2-c2ccc([N+](=O)[O-])cc2)cc(C(F)(F)F)[nH]1	none (no result: Lamin A splicing, PNC assembly inh, HPGD block, ALOX12 inhib)
O=C1CC(c2cccs2)CC2=C1C(c1ccccc1)n1ncnc1N2 (configuration not stated)	ALDH1A1 block inconclusive
COc1ccc(NC(=O)NC2COc3ccccc3C2)c(OC)c1 (configuration not stated)	none (no result: PNC assembly inh, HPGD block, ALOX12 inhib, ALDH1A1 block)
CCN=C1S/C(=C\c2ccc(Sc3ccc(Cl)cc3)o2)C(=O)N1CC	none
COC(=O)N/N=C/c1cc(Cl)c(OCc2ccc(F)cc2)c(OC)c1	PNC assembly inh -87
CCOc1ccc(C(=O)OCc2cc(=O)n3cc(C)sc3n2)cc1	none (no result: PNC assembly inh, HPGD block, ALOX12 inhib, ALDH1A1 block)
CCN(CC)CCC(=O)c1ccc(F)cc1	ALDH1A1 block 1.1µM (no result: Lamin A splicing, PNC assembly inh, HPGD block, ALOX12 inhib)
O=C1OC(c2ccccc2)=C/C1=C/c1cccs1	none
CCC1CCCCN1C(=O)CSc1nnc(CNC(=O)COc2ccc(Cl)cc2)o1 (configuration not stated)	ALDH1A1 block 7.1µM
N/C(=N\OC(=O)Oc1ccccc1)c1ccc([N+](=O)[O-])cc1	PNC assembly inh -121
COc1ccc(NC(=O)/C(Cl)=C(/Cl)S(=O)Cc2ccccc2Cl)cn1 (configuration not stated)	Lamin A splicing inconclusive, ALDH1A1 block 0.631µM (no result: PNC assembly inh, HPGD block, ALOX12 inhib)
COCCn1c(=NC(=O)c2ccc3c(c2)OCCO3)sc2cc(NC(C)=O)ccc21	none (no result: PNC assembly inh, HPGD block, ALOX12 inhib, ALDH1A1 block)
Cc1ccc(S(=O)(=O)N(CCc2ccccc2)CC(=O)Nc2cc(C)ccc2C)cc1	none (no result: PNC assembly inh, HPGD block, ALOX12 inhib, ALDH1A1 block)
COc1ccccc1NC(=O)CN1CCC(n2nnc3cc(F)ccc32)CC1	none
CC(C)C(=O)N1CCN(c2ccc(NC(=O)c3cccs3)cc2)CC1	PNC assembly inh -100
Cc1ccc(NC(=O)c2ccc(-c3nn(C)c(=O)c4ccccc34)cc2)cc1	HPGD block 18µM
CCn1nnnc1SCC(=O)N1c2ccccc2CCc2ccccc21	PNC assembly inh inconclusive, ALDH1A1 block 2µM
Cc1ccc(S(=O)(=O)N2CCN(C(=O)N(C)C)CC2)cc1C	ALDH1A1 block inconclusive
COc1cccc([C@@H]2Oc3ccc(OC)cc3/C(=N/O[C@@H](C)c3cc(-c4c(C)cc(C)cc4C)no3)[C@@H]2O)c1	none (no result: Lamin A splicing, PNC assembly inh, HPGD block, ALOX12 inhib)
CCCN(C(=O)c1c(C)oc2ncn(CC(C)C)c(=O)c12)c1ccccc1C	none (no result: PNC assembly inh, HPGD block, ALOX12 inhib, ALDH1A1 block)
Cc1ccc(C)c(NC(=O)CSc2nnc(CCCCCNC(=O)OC(C)(C)C)o2)c1	HPGD block 18µM, ALDH1A1 block 9.5µM
CC(NS(=O)(=O)c1ccc(CCC(=O)N2CCN(C)CC2)cc1)c1ccccc1 (configuration not stated)	PNC assembly inh -81.7
CCNc1nc2ccccc2[nH]1	PNC assembly inh -108.9
Cc1ccc2nc(-c3ccc(N)cc3)sc2c1S(=O)(=O)O	HPGD block inconclusive, ALDH1A1 block inconclusive (no result: Lamin A splicing, PNC assembly inh)
